# PubChem BioAssay
# Activity calls are given as the source filed them. Unless noted, no rule for the calls is given here.
# Experiments:
# [1] = test system: Hepatitis C virus NS3 helicase; experiment: blockers of NS3h binding to ssDNA – biochemical, fluorescence polarization, LOPAC1280 library, primary screen (AID 687035; in the data active = inhibition above about 37%); details: Purified HCV NS3 helicase, Cy5-dT15 ssDNA binding fluorescence polarization; stronger effect = higher value; concentration not given here
# [2] = compounds altering Cy5-DNA-NS3h complex signal – biochemical, LOPAC1280, artefact control for HCV NS3 helicase inhibitor project (AID 687037); details: Cy5-DNA-NS3h complex fluorescence interference counterscreen
# [3] = Wnt pathway potentiators raising nuclear beta-catenin – imaging, WNT3A-conditioned medium, mouse C2C12, NPC library, primary screen (AID 1117326; in the data active = nuclear beta-catenin stimulation mostly above about 4.2%, no sharp cut-off; inactive = mostly below about 10%); details: stronger effect = higher value
# [4] = stimulators of insulin release from INS-1E, primary screen, cell-based, 5 mM glucose, NPC library (AID 1117329;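 active = compound raises insulin release from rat beta cells at 5 mM glucose, no numeric limit stated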); details: rat INS-1E insulin secretion, at 10 µM, stronger effect = higher value
# [5] = growth inhibition of GSK3B-pretreated HCT116 cells – cell-based, CellTiter-Glo, 0.2 to 20 µM (AID 1117336;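 active = compounds lowering colon cancer cell viability after pretreatment blocking the GSK3B kinase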); details: HCT116 viability after GSK3B inhibitor, at 20 µM, stronger effect = higher value
# [6] = inhibition of endothelial tube formation, primary screen, imaging, VEGF stimulated, CD31 staining, tube area, NPC library (AID 1117340;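 active = compound that reduces growth-factor-driven endothelial tube area in a mixed cell culture, no cutoff stated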); details: VEGF-stimulated ADSC/ECFC co-culture, at 10 µM, stronger effect = higher value
# [7] = GLP1 release stimulators, primary, NCI-H716, NPC library (AID 1117341;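 active = compound raises GLP1 secretion from the human gut endocrine cells, with no numeric limit stated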); details: NCI-H716 cells, at 10 µM, stronger effect = higher value
# [8] = HCT116 colon cancer cell growth inhibition, primary screen, CellTiter-Glo luminescence, NPC library (AID 1117342;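 active = compounds that lower survival of HCT116 colon cancer cells in the luminescence readout, no numeric limit stated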); details: at 20 µM (top of the series)
# [9] = reduced SW480 viability measured with CellTiter-Glo, NPC library, primary (AID 1117343;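 active = compounds that lower viability of the colon cancer cells in the luminescence readout, with no numeric limit stated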); details: CellTiter-Glo luminescence; at 20 µM (top of the series)
# [10] = NPC library primary testing for decreased DLD-1 cell viability via CellTiter-Glo (AID 1117346;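 active = compounds that lower survival of DLD-1 colon cancer cells in the luminescence readout, no cutoff given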); details: DLD-1 viability, CellTiter-Glo luminescence; at 20 µM (top of the series)
# [11] = target: 6-phosphogluconate dehydrogenase, decarboxylating (Homo sapiens) (UniProt P52209); experiment: inhibition of human phosphogluconate dehydrogenase – biochemical, recombinant enzyme, NADPH absorbance, primary screen (AID 1159550;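 active = at least 20% inhibition of 6-phosphogluconate dehydrogenase activity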); details: recombinant 6PGD, NADPH absorbance 341 nm; at 10 µM; stronger effect = higher value
# [12] = signal quenchers or enhancers, Cy5 substrate/SSB – biochemical, NIH Clinical Collection, E. coli SSB, artefact control for HCV NS3 helicase inhibitor project (AID 743268); details: Cy5-oligo bound E. coli SSB, fluorescence interference
# [13] = test system: Hepatitis C virus NS3 helicase; experiment: blockers of NS3h binding to DNA – biochemical, fluorescence polarization, NIH Clinical Collection, primary screen (AID 743270); details: NS3 helicase binding to Cy5-dT15 DNA, stronger effect = higher value, concentration not given here
# [14] = target: Single-stranded DNA-binding protein (Escherichia coli (strain K12)) (UniProt P0AGE0); experiment: SSB-ssDNA binding inhibitors – biochemical, fluorescence polarization, NIH Clinical Collection, counter-screen for HCV NS3 helicase inhibitor project (AID 743271; in the data active = inhibition above about 28%); details: E. coli SSB-DNA binding, stronger effect = higher value, concentration not given here
# [15] = compounds distorting NS3 helicase fluorescence signal – biochemical, NIH Clinical Collection, artefact control for HCV NS3 helicase inhibitor project (AID 743272); details: fluorescence interference counterscreen, HCV NS3 helicase assay; stronger effect = lower value;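 also: HCV NS3 helicase with a Cy5 labelled single stranded DNA probe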
# [16] = test system: Neuropilin-2 / VEGF-C interaction (human); experiment: small molecules blocking Neuropilin-2/VEGF-C interaction – biochemical, microplate binding format, z-score (AID 743281); details: microplate NRP2/VEGF-C binding assay; stronger effect = lower value
# Chain of 6-phosphogluconate dehydrogenase, decarboxylating (Homo sapiens) (P52209 whole entry, looked up): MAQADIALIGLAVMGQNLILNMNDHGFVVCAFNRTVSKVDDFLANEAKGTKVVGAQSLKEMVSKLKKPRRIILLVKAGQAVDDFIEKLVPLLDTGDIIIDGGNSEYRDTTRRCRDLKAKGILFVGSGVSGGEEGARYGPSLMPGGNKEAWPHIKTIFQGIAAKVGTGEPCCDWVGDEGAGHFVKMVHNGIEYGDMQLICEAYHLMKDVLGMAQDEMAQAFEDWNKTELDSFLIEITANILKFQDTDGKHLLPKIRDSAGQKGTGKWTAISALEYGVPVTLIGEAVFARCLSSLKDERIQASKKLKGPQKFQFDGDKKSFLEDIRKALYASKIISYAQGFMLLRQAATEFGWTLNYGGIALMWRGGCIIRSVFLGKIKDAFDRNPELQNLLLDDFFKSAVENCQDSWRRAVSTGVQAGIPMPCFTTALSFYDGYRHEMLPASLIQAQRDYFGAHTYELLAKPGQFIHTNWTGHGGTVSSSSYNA
SMILES,inhibition [1],fluorescence ratio (interference) [2],nuclear beta-catenin stimulation ([3]; at 10 µM),"nuclear beta-catenin stimulation ([3]; stimulation, at 2 µM) [%]",insulin secretion stimulation [4],viability decrease [5],tube area decrease [6],GLP1 secretion stimulation [7],inhibition of viability [8],viability decrease (inhibition) [9],viability decrease (inhibition) [10],inhibition [11],fluorescence ratio [12],inhibition [13],inhibition [14],fluorescence ratio [15],z-score [16]
CC(C)(Oc1ccc(CCNC(=O)c2ccc(Cl)cc2)cc1)C(=O)O,-2% (inactive),1.1 (inactive),6.1% (inactive),5.1,0.4% (inactive),-10.3% (inactive),-25.4% (inactive),-1.3% (inactive),4.05% (inactive),-13.9% (inactive),-20.8% (inactive),4.98% (inactive),,,,,
CCCOc1ccccc1-c1nc2n[nH]nc2c(=O)[nH]1,-1% (inactive),1 (inactive),-0.2% (inactive),0.5,-0.8% (inactive),-203% (inactive),-11.3% (inactive),1.4% (inactive),17.5% (inactive),9.4% (inactive),1% (inactive),-4.08% (inactive),,,,,
CCN(CC)CCOCCOC(=O)C1(c2ccccc2)CCCC1,0% (inactive),1 (inactive),-0.6% (inactive),-0.4,60% (active),19.3% (inactive),-3.1% (inactive),5.7% (inactive),56.4% (active),20.6% (inactive),62.5% (active),1.3% (inactive),,,,,
CC(C)NNC(=O)c1ccncc1,-3% (inactive),0.9 (inactive),2.3% (inactive),-0.3,-2.5% (inactive),-3.15% (inactive),5.7% (inactive),0.4% (inactive),4.9% (inactive),34.8% (inactive),7.6% (inactive),-0.838% (inactive),,,,,
Cc1cc(C(C)(C)C)c(O)c(C)c1CC1=NCCN1,-6% (inactive),0.9 (inactive),1.6% (inactive),2.7,2.1% (inactive),5.6% (inactive),-3.7% (inactive),4.3% (inactive),20.6% (inactive),-4.2% (inactive),-0.8% (inactive),6.36% (inactive),,,,,
Clc1ccccc1C(c1ccccc1)(c1ccccc1)n1ccnc1,-2% (inactive),1 (inactive),1.1% (inactive),1.7,0.9% (inactive),110% (active),73.1% (active),29.1% (active),113% (active),132% (active),101% (active),-6.11% (inactive),0.9 (inactive),5.94% (inactive),6.83% (inactive),0.9 (inactive),0.266 (inactive)
CCC1(C)CC(=O)NC1=O (configuration not stated),0% (inactive),1 (inactive),0.2% (inactive),-0.3,0% (inactive),-17.5% (inactive),-2.9% (inactive),-2.3% (inactive),-5.57% (inactive),-27.9% (inactive),-7.1% (inactive),-0.667% (inactive),,,,,
CS(=O)(=O)Nc1ccc([N+](=O)[O-])cc1Oc1ccccc1,-3% (inactive),1 (inactive),0.4% (inactive),-0.6,0.6% (inactive),7.2% (inactive),11.6% (inactive),0.1% (inactive),15% (inactive),10.5% (inactive),17.8% (inactive),11.1% (inactive),,,,,
NCCCC(=O)O,,1 (inactive),2.4% (inactive),1.9,-0.7% (inactive),3.2% (inactive),12% (inactive),1.6% (inactive),1.3% (inactive),10.4% (inactive),0.95% (inactive),15.9% (inactive),,,,,
